In ChEMBL document CHEMBL4513216, “Probing the Open Global Health Chemical Diversity Library for Multistage-Active Starting Points for Next-Generation Antimalarials” (ACS Infect Dis, 2020):
About 8,600 (12%) of roughly 69,000 compounds showed an effect of 50% or more. This is one part of a sample in which strong results are shown more often than they occur.

system: Plasmodium berghei; test: Screen against P. berghei liver stage (PbLuc), transformed with Luciferase, at 10uM; assay type: functional, HepG2; conditions: tested at 10 uM

Row | SMILES | INHIBITION [%]
1 | Cc1nn(C)cc1C(=O)N1CCCC(n2cncn2)C1 (configuration not stated) | 9.14
2 | COc1cccc(C(C(=O)O)N(C)Cc2ccc(C)o2)c1 (configuration not stated) | 46.7
3 | CCN1CC(C(=O)N2CCN(c3nsc4ccccc34)CC2)CCC1=O (configuration not stated) | 33.9
4 | O=C(c1coc(COc2ccccc2F)n1)N1CCC[C@H]1CO | 2.611
5 | COC1COC2(CCN(Cc3ccc4ccccc4n3)CC2)C1 (configuration not stated) | 57.4
6 | CCc1ncc(C(=O)NCCNc2ncnc3sccc23)s1 | 96
7 | N#Cc1ccc(F)c(CN2CCCCC2Cn2cccn2)c1 (configuration not stated) | -36.1
8 | CCC[C@@H]1CN(Cc2cc3c(cc2OC)OCCO3)C[C@H]1C(=O)O | 54.4
9 | CN(C(=O)NCc1ccsc1)C1CCN(c2ccccc2)C1=O (configuration not stated) | -10.2
10 | CN1[C@H](Cn2cncn2)C[C@@H]2CN(Cc3cccc(C#N)c3)CC[C@@H]21 | 20.1
11 | CC(=O)Nc1nc(C(=O)N2CCCC2c2noc(C3CC3)n2)cs1 (configuration not stated) | 2.3
12 | Cc1cnccc1-n1nc(C(C)C)nc1CCc1cnccn1 | -3.12
13 | CCC(=O)c1ccc(OCC(=O)N(C)C(C)c2ccon2)cc1 (configuration not stated) | 20.6
14 | O=C(NCc1ccco1)[C@@H]1CCO[C@@H]2CCN(c3ncccn3)C[C@@H]21 | 36.9
15 | NC(=O)c1c(SCCN2CCOCC2)sc2c(O)cc(=O)[nH]c12 | 20
16 | O=C(c1ccoc1)N1CC[C@@H]2[C@H]1CCC(=O)N2c1ccccc1 | 43.2
17 | CCC(CNC(=O)c1ccccc1Br)N1CCc2ccccc2C1 (configuration not stated) | 56.4
18 | c1ccc(-c2nnc(CN3CCCC(Cn4cncn4)C3)o2)cc1 (configuration not stated) | 9.31
19 | Cc1ncccc1O[C@H]1CCN(C(=O)c2cccs2)CC[C@@H]1O | 23.3
20 | COc1ccc(C2=CCN(C(=O)C3CC(=O)N(C4CC4)C3)CC2)cc1 (configuration not stated) | 40.3
21 | CC(C)(C)c1cc(=O)n2c(n1)SCC(C(=O)NCc1ccco1)C2 (configuration not stated) | 46.1
22 | O=C(NCCc1ccn(-c2ccccc2)n1)N1CCCC(O)C1 (configuration not stated) | -16
23 | CN(C)C(=O)COC[C@@H]1CC[C@H]2[C@H](CCN2c2ccccn2)O1 | 11.4
24 | c1cnnc(N2CCCC(NCc3nc(-c4ccsc4)no3)C2)c1 (configuration not stated) | 59.3

Row | SMILES | INHIBITION [%]
25 | Cc1noc(Cl)c1CCC(=O)N1CCN(c2ccccc2)CC1 | 26.5
26 | COc1ccccc1C1SCC(=O)Nc2c1c(=O)[nH]n2C1CCCCC1 (configuration not stated) | -2.39
27 | Cc1nonc1CN(C)c1nc(-c2cccnc2)nc2c1CCNC2 | 81.1
28 | COc1ccccc1OC1CN(C(=O)c2ccc(C(C)=O)s2)C1 | 7.3
29 | COCCCN1CCCN(C(C)C(=O)Nc2ccnn2C(C)C)CC1 (configuration not stated) | 0.139
30 | NS(=O)(=O)Cc1ccc(CNc2cncc(-n3cccn3)n2)cc1 | 11.6
31 | CCc1cnc(N2C[C@H]3CN(Cc4csc(C)n4)C(=O)[C@H]3C2)nc1 | 18.5
32 | O=C(c1cc2c(s1)CCOC2)N1CCCCC1Cn1cccn1 (configuration not stated) | -5.07
33 | COCCCN1Cc2cccc(NC(=O)c3ccccc3C)c2C1 | 40.6
34 | CCc1cc(O)nc(C2CCCN2C(=O)c2cc(CC)on2)n1 (configuration not stated) | 51.5
35 | O=C(NC1CC1)[C@@H]1CCO[C@@H]2CCN(Cc3ccco3)C[C@H]21 | 18.3
36 | O=c1c(=CS(=O)(=O)Nc2ccc(Br)cc2)[nH]c(=O)n2cccc12 | 67.3
37 | CO[C@@H]1CCN(c2ncc(F)cn2)[C@H]1Cc1cnn(C)c1 | 28.4
38 | Cc1ccnc(NCCNC(=O)C2CC3(CCNCC3)CN2C)c1 (configuration not stated) | -17.9
39 | Cn1cc(NC(=O)c2cccc(Cl)c2)c(=O)n(C)c1=O | 56.1
40 | COc1cc(CSc2nnc(N)n2C2CC2)ccc1SC | 0.348
41 | CC1(C2CCN(CC(N)=O)CC2)CN(Cc2ccccc2)C(=O)CO1 (configuration not stated) | 0.301
42 | O[C@@H]1CC(CNCc2cccc(Cl)c2)(COc2cccnc2)C[C@@H]1O (some centres not stated) | 37.4
43 | Cc1cc(-c2cnc(N3CCC(O)CC3)nc2-c2cccnc2C)on1 | 11.1
44 | O=C(CN1CCc2sccc2C1)Nc1nccs1 | -41.6
45 | CN(C)CC(=O)N1CCCC1c1cncc(Oc2ccc(F)cc2)n1 (configuration not stated) | 53
46 | CN(Cc1ccc(F)cc1)S(=O)(=O)N1CCOCC1 | -8.005
47 | c1ccc(-c2nc(CNCC3CCCN3c3cccnn3)co2)cc1 (configuration not stated) | -17.7
48 | COc1ccc(CN2CCN(C3CCc4ccccc4C3)CC2)cc1O (configuration not stated) | 46.7

Row | SMILES | INHIBITION [%]
49 | Cc1ncc(CC(=O)N2CCCCC2CCN2CCCC2)c(=O)[nH]1 (configuration not stated) | 61.8
50 | COCc1ncc(-c2nccn2CCn2cnnc2)cn1 | -0.614
51 | CCc1noc(CNc2cc(F)ccc2OCC2CCCO2)n1 (configuration not stated) | 1.81
52 | COc1cc(N2CC3(CCN(S(C)(=O)=O)C3)C2)ncn1 | -21.7
53 | O=C(c1cc(C2CCCCN2C(=O)C2CCC2)n[nH]1)N1CCOCC1 (configuration not stated) | -22.6
54 | CN(Cc1cc(=O)c(O)co1)C1CCCN(c2ccccc2)C1 (configuration not stated) | 7.93
55 | Cc1ccc(CNCC2CCN(CC(O)c3ccccc3)CC2)o1 (configuration not stated) | -23.8
56 | O=C1COC2(CCN(C(=O)c3ccoc3)CC2)CN1Cc1cccnc1 | 0.112
57 | Cc1noc(C)c1CN1C[C@H](OCC2CCN(C)CC2)[C@H]2COC[C@H]21 | -12.2
58 | Cc1ccc(CN2CCO[C@@H]3[C@@H](OCc4cccnc4)CC[C@@H]32)o1 | 26.5
59 | O=C1CCCN1C(CNS(=O)(=O)C1CC1)Cc1cccc(F)c1 (configuration not stated) | 58.5
60 | O=C(CSC1CCc2ccccc2NC1=O)NCc1cccs1 (configuration not stated) | 3.13
61 | COc1ccc(OC)c(NC(=O)c2c(C)cn(C)c2CC(=O)O)c1 | 29
62 | Cc1nnc([C@@H]2CC[C@@H]3[C@@H](CCN3CC3CCOCC3)O2)o1 | -13.7
63 | Cc1cnn(CC2CCCCN2CC(=O)NCc2ccccn2)c1 (configuration not stated) | -4.74
64 | CCOc1ccccc1N(C)Cc1nccn1C | 52.6
65 | CCOCC1c2c(cnn2CC2CC2)CCN1Cc1nccs1 (configuration not stated) | 30.3
66 | N#CCCCS(=O)(=O)NC1(c2ccc(F)cc2)CC1 | 26.4
67 | Cc1[nH]ncc1CCCNC(=O)Nc1ccc(F)cc1 | 78.2
68 | Cc1nn(CC(=O)N2CCN(Cc3cn(C)nc3C)CC2)cc1Br | 51
69 | CCC(=O)Nc1ccccc1Sc1nc(Br)nn1C | 3.31
70 | Cc1ccnc(C2(C)CCCN2S(=O)(=O)c2cccnc2)n1 (configuration not stated) | 21.2
71 | CN1CCCC(c2cccc(CCC(=O)NCC3(C)COC3)n2)C1 (configuration not stated) | 13
72 | CS(=O)(=O)N[C@@H]1CCO[C@]2(CCN(C(=O)c3cnccn3)C2)C1 | 32.4
